Measured values: PubChem BioAssay AID1259343 (VanderVen Lab, College of Veterinary Medicine, Cornell …, 2017)
About 2,900 (47%) of roughly 6,200 compounds were called active. The set was probably picked from earlier hits. This is one part of the list. A number with no mark means an inactive call. Cut-off read from the data, not from the text of the source: active = inhibition above about 50%; inactive = the rest.

Test: Mycobacterium tuberculosis growth inhibition, primary screen (AID 1259343)
Details: inhibition: at 10 µM, active compounds read high; outcome: 10 uM

Compound | inhibition
CC12CCC(CC1=NNc1nc3ccccc3o1)C2(C)C (centres undefined) | 83.6% (active)
COc1cc(-c2cccc(O)c2)ncn1 | 93.2% (active)
Cc1cc(Br)ccc1NC(=O)c1ccc([N+](=O)[O-])o1 | 38.1%
O=S(=O)(Nc1ccc2ccccc2c1)c1ccc(F)c(F)c1F | 84.5% (active)
CCCC1C=CCN1C(=O)c1cc(COc2ccc3c(c2)OCO3)[nH]n1 (centres undefined) | 31.8%
Cc1ccccc1Cn1nc(-c2cccs2)ccc1=O | 89.9% (active)
COc1ccc2c(c1)OCC(C(=O)NS(=O)(=O)c1cccs1)C2 (centres undefined) | 99.9% (active)
COc1cccc(C=NNc2nc(-c3ccccc3)c(C)s2)c1OC | 91.8% (active)
CCCCNC(=O)c1ccc(C)c(OCC)c1 | -17.8%
Cc1ccc(NC(=O)C2CC(=O)N(C3CC3)C2)cc1C(F)(F)F (centres undefined) | 63.6% (active)
COc1ccc(OCCN2CCN(c3ccc([N+](=O)[O-])cc3)CC2)cc1 | 90.8% (active)
O=C(Nc1cccc(-c2cccc(F)c2)c1)C1CCN(Cc2cccc3cnccc23)CC1 | 75.2% (active)
O=C(CCl)N1CCN(c2cccc(Cl)c2)CC1 | 79.1% (active)
Cc1nc(-n2nc(-c3ccco3)cc2NC(=O)CC(C)C)[nH]c(=O)c1C | 101% (active)
O=C(O)C1CC=CCC1C(=O)Nc1ccc(N2CCN(c3cccc(Cl)c3Cl)CC2)cc1 (centres undefined) | 21.6%
CN(C)S(=O)(=O)c1ccc(COc2cccc(Cl)c2)o1 | 49.6%
COC(=O)C1CCC2C3CC=C4CC(O)CCC4(C)C3CCC12C (centres undefined) | 79.9% (active)
O=C(C=Cc1ccc(OC(F)F)cc1)c1ccc(O)cc1 | 81.8% (active)
Cc1ccc(C2=NN(C(=O)CN3CCc4ccccc4C3)C(c3ccccc3C)C2)c(C)c1 (centres undefined) | 40.4%
OCc1ccc(-c2ccc(-c3ccc(CO)s3)o2)s1 | 48.6%
Cc1ccc(NC(=O)N(C)Cc2ccccc2F)cc1Cl | 4.94%
CCOC(=O)Cc1csc(NC(=O)c2csc(-c3cc4ccccc4[nH]3)n2)n1 | 65.7% (active)
O=C(COC(=O)c1n[nH]c(=O)c2ccccc12)Nc1ccc2c(c1)CCC2 | 37.8%
Cc1cc(C(=O)Nc2ccc3c(c2)OC2(CCCC2)O3)c(C)o1 | 56% (active)
COc1ccc(-c2noc(CN3CCC(O)(c4cccc(C(F)(F)F)c4)CC3)n2)cc1 | 56.9% (active)
CC12CCC3C(=CCc4cc(O)ccc43)C1CCC2=O (centres undefined) | 43.2%

Compound | inhibition
Cc1cc(N2CCCC2)ccc1NC(=O)CCl | 1.87%
CC(C)Oc1ccc(NC(=O)c2cc(Br)cn2C)cc1 | 23%
C=C(C)C1Cc2c(ccc(C(=O)O)c2O)O1 (centres undefined) | 48.9%
O=C(CCc1nnc(Cc2ccc(-c3ccccc3)cc2)o1)NCCc1ccccn1 | 50.7% (active)
CC(c1ccco1)N(C)C(=O)NCCc1cc(F)ccc1F (centres undefined) | 21.2%
O=C(C=Cc1ccc(F)cc1)NCc1ccco1 | 29.9%
O=C(O)CCCSc1ncnc2sc3c(c12)CCCC3 | 51% (active)
COc1cc(C(=O)Nc2cc(C3CC3)nn2-c2nc(C)cc(=O)[nH]2)cc(OC)c1OC | 101% (active)
COc1ccc2c(c1)CCc1c(-c3ccc(C(=O)NCCCSC)cc3)n[nH]c1-2 | 95.5% (active)
O=c1c(Oc2ccccc2F)coc2cc(O)ccc12 | 11.6%
C(=Nn1c(-c2cccs2)csc1=Nc1ccccc1)c1ccccn1 | -1.25%
N#Cc1ccc(-c2ccc(OCC(=O)c3ccc4c(c3)CC(=O)N4)cc2)cc1 | 39.1%
Clc1ccc(C(c2ccc(Cl)cc2)N2CCNCC2)cc1 | 42.8%
CC(NC(=O)c1cnsn1)c1cccc(Cl)c1 (centres undefined) | 42.3%
Nc1ncc(N=Nc2cccc(C(F)(F)F)c2)s1 | 2.91%
COc1cccc(C=NNC(=O)c2cc(-c3ccc(Cl)s3)[nH]n2)c1 | 68% (active)
CNc1snc(C)c1C(=O)NCc1ccc2c(c1)CCC2 | 39.8%
N#Cc1nc(C2CC2)oc1N1CCN(C(=O)Nc2ccccc2)CC1 | 21.4%
Cc1ccc(NC(=O)C(C)OC(=O)c2cccc(C)c2C)cc1 (centres undefined) | 18.8%
CCCCCCn1c(N2CCN(c3ccccc3)CC2)nc2c1c(=O)n(C)c(=O)n2C | 81.9% (active)
CCN1CCc2c(sc(NC(=O)c3ccc(OC)cc3)c2-c2nc3ccccc3s2)C1 | inactive
c1ccc2sc(CSc3ncnc4sccc34)nc2c1 | 35%
FC(F)(F)c1cccc(CSc2ncnc3ccccc23)c1 | 38.1%
CC(C)OCCCNc1ncnc2c1c(-c1ccccc1)cn2-c1ccccc1 | 101% (active)
Nc1ncc(Cc2ccc(Cl)cc2F)s1 | 35.3%
Cc1nc(-n2nc(-c3cccs3)cc2NC(=O)CCC2CCCC2)[nH]c(=O)c1C | 101% (active)

Compound | inhibition
O=C1N=c2ccccc2=C1N=Nc1c(O)[nH]c2c(Cl)cc(Cl)cc12 | 80% (active)
CC(NC(=O)c1cc(Cl)ccn1)c1cccc(OC(F)F)c1 (centres undefined) | 70.3% (active)
Brc1ccccc1OCc1cnn(-c2ccccc2)n1 | 21.9%
COc1cccc(CN2CCC(C(=O)Nc3ccc(Oc4ccccc4F)cc3)CC2)c1 | 62.3% (active)
O=C(COc1cccc(F)c1)N1CCC(c2ccc(O)cc2)CC1 | 39.3%
Cc1cccc(CN2CCN(Cc3ccc(Cl)c(F)c3)CC2=O)c1 | 6.7%
COc1cc(NC(=O)CNCCN2CCOC2=O)ccc1Cl | 55.3% (active)
O=C(NC(=S)Nc1cc(Cl)c(Cl)cc1Cl)C1CC1 | 82.6% (active)
CCSc1nnc(SCc2cccc(OC)n2)s1 | 90.4% (active)
Cc1ccc2c(Cl)cc(Cl)c(O)c2n1 | 47.9%
CN=c1scc(-c2ccc(F)cc2)n1N=C(C)c1ccncc1 | 18.1%
C=CCOc1ccc(C=C2N=C(c3ccccc3I)OC2=O)cc1OC | -4.12%
COc1ccc(-c2csc(-n3[nH]c(C)c(N=Nc4nccs4)c3=O)n2)cc1 | 98.8% (active)
O=C(NCC(O)COc1cccc(Cl)c1Cl)C1CC1c1ccco1 (centres undefined) | 12.8%
CC1CCCC(NC(=O)c2cc3c(s2)CSC3)C1C (centres undefined) | 55.5% (active)
CSc1ncc(CN2CCCC(C(=O)c3ccc(Oc4ccccc4)cc3)C2)cn1 (centres undefined) | 92.1% (active)
CCCc1cc(=O)[nH]c(-n2nc(C)cc2C)n1 | 6.1%
COc1ccc(Cl)cc1NC(=O)c1ccc2c(c1)OCCCO2 | 29.1%
CCCc1cc(=O)[nH]c(-n2nc(C)cc2NC(=O)CC(c2ccccc2)c2ccccc2)n1 | 101% (active)
c1csc(-c2cnc3ccc(-c4ccncc4)nn23)c1 | 74.1% (active)
O=C(Nc1cccc(-c2cccc(Cl)c2)c1)C1CCN(Cc2ccncc2)CC1 | 92.8% (active)
CC(C)Cc1nnc(C(C)Sc2nc3ncc(Cl)cc3[nH]2)o1 (centres undefined) | -8.41%
CCCCNC(=O)CSc1nnc(Nc2ccc(CC)cc2)s1 | 45.2%
CCS(=O)(=O)N1CCc2cc(-c3csc(-c4ccc(O)cc4)n3)ccc21 | 11.5%
N#Cc1ccc(CNc2ccccc2Br)cc1 | 49.2%
O=C(O)c1cc[c]([Hg][Cl])cc1 | 33.6%

Compound | inhibition
CCOC(=O)CCCCCCCCCCCCC1C=CCC1 (centres undefined) | -30.7%
CCOc1ccc(-c2ccc(=O)n(Cc3ccc(F)cc3)n2)cc1 | 90.8% (active)
COc1ccc(-c2cc(Nc3ccc(NC(=O)OC(C)(C)C)cc3)ncn2)cc1 | 4.04%
Nc1nnc(SCc2ccc(Br)cc2F)s1 | 28.8%
Cc1ccc(C2=NC(=Cc3ccco3)C(=O)O2)cc1C | -7.96%
COc1cc(NC(=O)CN2CCC(n3ccnc3)C2)ccc1Cl (centres undefined) | 85.6% (active)
CCCc1cc(=O)[nH]c(-n2nc(C)cc2NC(=O)CCc2ccc(OC)cc2)n1 | 101% (active)
COc1cccc(OCCCCOc2ccc3ccccc3c2)c1 | 78.5% (active)
O=C(NCCc1ccccc1)c1ccc(OC2CCN(C(=O)C3CC34CCC4)CC2)cc1 (centres undefined) | 19.3%
Cc1cc(=O)[nH]c(-n2nc(C3CC3)cc2NC(=O)c2ccco2)n1 | -24.5%
CCCCNC(=S)NNc1ncnc2sc(C)c(C)c12 | 65.6% (active)
CCOC(=O)N1CCN(C(=O)CSc2cc(-c3ccccc3)ncn2)CC1 | 93.6% (active)
CCc1ccc(NC(=O)CNc2ccc(F)c(F)c2F)cc1 | 96.5% (active)
COc1ccc2cc(C3CN(CCC(F)(F)C(F)F)CCO3)ccc2c1 (centres undefined) | 42.7%
CCc1c(C)nc(-n2nc(C)cc2NC(=O)c2ccccc2SC)[nH]c1=O | 100% (active)
CCCCCCCSc1nnc2[nH]c(=O)cc(N)n12 | inactive
COC(=O)c1ccc(CSc2ncnc3c2nnn3Cc2ccccc2)o1 | 26.9%
O=C(O)c1csc(-c2ccc(Cl)cc2Cl)n1 | 39.2%
CCOc1ccc2c(c1)C=C(C(=O)NCc1ccco1)CO2 | -9.65%
Cc1nnc2n1N=CC=C(c1ccccc1)S2 | 54.6% (active)
COc1ccc(OCc2nc(C#N)c(N3CCCC3)o2)cc1 | -23.3%
Oc1ccccc1C1CC(c2ccc3c(c2)OCO3)=NC(c2cccc(F)c2)N1 (centres undefined) | -19.4%
Cc1ccc(CNC(=O)CN2CCc3sccc3C2C)cc1 (centres undefined) | 27%
Cc1cc(NC(=O)CNCc2csc(-c3cnccn3)n2)ccc1Cl | 77.5% (active)
Cc1cc(N)n(CC(=O)NCCn2c(C)cc3ccccc32)n1 | -1.16%
C[CH2][Hg][S]c1ccccc1C(=O)O | 102% (active)
